Here are results for 8 molecules from ChEMBL document CHEMBL3988442, “University of Dundee, Small-Polar-MMV Screening Library” (2021).

Common to all, as to set-up: scale not given: direction of the effect not stated beside the values
Experiment [1] deals with Protein translocase subunit SecA (Escherichia coli (strain K12)) (UniProt P10408). Kind of experiment: Assay to Identify E. coli SecA ATPase Inhibitors. The format is functional. Particulars: 30 µM.
For experiment [2], the target named is T1, Ubiquitin-activating enzyme e1, putative (Leishmania donovani (strain BPK282A1)) (UniProt E9BSI1).
T1 sequence (whole entry): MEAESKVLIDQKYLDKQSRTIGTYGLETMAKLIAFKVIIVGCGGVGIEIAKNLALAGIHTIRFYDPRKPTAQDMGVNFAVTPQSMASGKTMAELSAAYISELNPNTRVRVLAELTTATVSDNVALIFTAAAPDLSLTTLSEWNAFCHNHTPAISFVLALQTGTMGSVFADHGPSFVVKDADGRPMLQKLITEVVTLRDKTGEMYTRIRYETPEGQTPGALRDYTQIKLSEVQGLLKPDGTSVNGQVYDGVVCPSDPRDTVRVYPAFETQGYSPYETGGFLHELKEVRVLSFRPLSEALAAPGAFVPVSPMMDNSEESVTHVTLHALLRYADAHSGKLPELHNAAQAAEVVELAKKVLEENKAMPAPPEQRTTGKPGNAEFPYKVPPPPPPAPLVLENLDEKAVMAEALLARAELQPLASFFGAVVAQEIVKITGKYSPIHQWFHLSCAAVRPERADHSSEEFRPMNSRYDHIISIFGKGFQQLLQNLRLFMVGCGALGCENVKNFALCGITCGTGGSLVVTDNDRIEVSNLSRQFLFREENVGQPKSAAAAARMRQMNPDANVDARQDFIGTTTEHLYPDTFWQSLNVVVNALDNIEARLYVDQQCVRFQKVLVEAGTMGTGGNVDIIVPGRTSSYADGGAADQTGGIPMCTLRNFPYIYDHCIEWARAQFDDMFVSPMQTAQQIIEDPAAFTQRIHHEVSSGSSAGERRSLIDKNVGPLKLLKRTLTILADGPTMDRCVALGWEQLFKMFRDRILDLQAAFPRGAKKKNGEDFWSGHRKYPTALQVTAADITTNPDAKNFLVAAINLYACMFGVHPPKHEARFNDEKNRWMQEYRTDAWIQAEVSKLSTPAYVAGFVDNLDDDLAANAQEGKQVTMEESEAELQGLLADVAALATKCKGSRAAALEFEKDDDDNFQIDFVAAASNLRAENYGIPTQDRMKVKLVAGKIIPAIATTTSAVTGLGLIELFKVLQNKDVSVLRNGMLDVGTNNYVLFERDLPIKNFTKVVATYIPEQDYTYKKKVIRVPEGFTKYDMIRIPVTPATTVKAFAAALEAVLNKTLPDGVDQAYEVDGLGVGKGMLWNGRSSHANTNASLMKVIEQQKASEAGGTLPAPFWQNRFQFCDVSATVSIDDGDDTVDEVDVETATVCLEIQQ
Kind of experiment: Leishmania donovani Ubiquitin Activating Enzyme (LdE1). The format is functional. Particulars: 30 µM.

For experiment [3], the target named is AMP-activated protein kinase, AMPK (Homo sapiens) (UniProt P54646+O43741+P54619+Q9UGJ0+Q9Y478+Q13131+Q9UGI9). Description: AMP-dependent Kinase enzyme assay. An in vitro enzyme assay that detects ADP turnover that is directly proportional to AMPK activity. This uses naive AMPK that is activated during the assay with MK-8722. The format is functional. Particulars: 30 µM.

Experiment [4] has as its target Sialic acid-binding Ig-like lectin 9 (Homo sapiens) (UniProt Q9Y336). Kind of experiment: Hs-Siglec9 ALPHAscreen SOP 20170721. Particulars: 10 µM. In general terms: Bead proximity is the source of the signal in Alpha formats.
The test system of another experiment is Trypanosoma cruzi. Description: Trypanosoma cruzi phosphomannomutase and mannose-1-phosphate guanylyltransferase assay. Particulars: 10 µM. The format is functional.
Experiment [5] addresses T2, Arginase-2, mitochondrial (Homo sapiens) (UniProt P78540).
T2 sequence (whole entry): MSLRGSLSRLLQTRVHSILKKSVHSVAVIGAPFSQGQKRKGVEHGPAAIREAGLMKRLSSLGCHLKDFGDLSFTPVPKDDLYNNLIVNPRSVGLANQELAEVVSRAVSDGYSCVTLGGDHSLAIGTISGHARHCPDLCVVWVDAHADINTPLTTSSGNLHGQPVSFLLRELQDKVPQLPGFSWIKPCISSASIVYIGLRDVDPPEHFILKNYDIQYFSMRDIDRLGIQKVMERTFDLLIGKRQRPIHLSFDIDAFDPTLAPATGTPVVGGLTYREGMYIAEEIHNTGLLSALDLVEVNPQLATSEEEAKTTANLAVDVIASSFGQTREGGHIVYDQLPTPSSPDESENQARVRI
Description: in vitro enzyme assay to detect the production of urea directly proportional to the activity of Arginase II. Further: in the data most compounds retested in dose-response had high values. In kind it is functional. Particulars: 33.3 µM.

In experiment [6] the target is T3, Proteasome subunit beta (Trypanosoma cruzi) (UniProt O96673).
T3 sequence (whole entry): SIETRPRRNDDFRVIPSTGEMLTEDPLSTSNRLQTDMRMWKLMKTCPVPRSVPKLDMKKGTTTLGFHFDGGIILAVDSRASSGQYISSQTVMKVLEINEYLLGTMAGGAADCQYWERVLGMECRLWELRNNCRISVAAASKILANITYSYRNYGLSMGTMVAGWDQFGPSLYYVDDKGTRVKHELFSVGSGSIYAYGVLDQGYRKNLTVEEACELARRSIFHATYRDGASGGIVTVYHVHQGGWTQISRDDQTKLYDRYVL
Description: Trypanosoma cruzi proteasome chymotrypsin-like activity (TcProtChymo) assay. Further: in the data most compounds retested in dose-response had high values. The format is functional. Particulars: 9.37 µM.

A further experiment is filed under the species Homo sapiens. Description: To identify inhibition of the IFN signalling (Jak-Stat) pathway via expression of an eGFP reporter gene under the control of an IFN-stimulated response element (ISRE) containing MxA promoter. In kind it is functional. Particulars: 30 µM.
Experiment [7] has as its target T4, Tyrosyl-tRNA synthetase, putative (Trypanosoma cruzi (strain CL Brener)) (UniProt Q4DSP6).
T4 sequence (whole entry): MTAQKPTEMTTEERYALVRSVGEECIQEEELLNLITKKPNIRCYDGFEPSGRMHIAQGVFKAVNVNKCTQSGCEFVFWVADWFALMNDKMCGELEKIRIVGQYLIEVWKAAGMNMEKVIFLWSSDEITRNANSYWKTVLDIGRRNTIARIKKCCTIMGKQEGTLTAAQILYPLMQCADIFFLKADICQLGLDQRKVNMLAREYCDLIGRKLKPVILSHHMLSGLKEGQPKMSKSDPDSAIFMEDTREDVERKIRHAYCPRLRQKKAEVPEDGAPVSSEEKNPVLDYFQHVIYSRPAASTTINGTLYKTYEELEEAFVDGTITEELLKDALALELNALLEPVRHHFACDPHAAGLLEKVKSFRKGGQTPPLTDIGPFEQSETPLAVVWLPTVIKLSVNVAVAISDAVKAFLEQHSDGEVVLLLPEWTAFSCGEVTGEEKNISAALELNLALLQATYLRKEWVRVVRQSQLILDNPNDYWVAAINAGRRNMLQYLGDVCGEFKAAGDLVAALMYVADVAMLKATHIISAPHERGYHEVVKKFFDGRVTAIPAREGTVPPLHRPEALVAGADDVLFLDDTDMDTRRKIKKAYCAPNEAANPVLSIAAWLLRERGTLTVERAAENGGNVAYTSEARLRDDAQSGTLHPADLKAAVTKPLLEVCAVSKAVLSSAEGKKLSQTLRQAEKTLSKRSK
Description: Trypanosoma cruzi tyrosyl tRNA synthetase (TcYRS) _High Tyrosine SOP. Further: in the data most compounds retested in dose-response had high values. The format is functional. Particulars: 30 µM.

The target in experiment [8] is T4, Tyrosyl-tRNA synthetase, putative (Trypanosoma cruzi (strain CL Brener)). Kind of experiment: Trypanosoma cruzi tyrosyl tRNA synthetase (TcYRS) SOP. Particulars: 30 µM. In kind it is functional.
The target in experiment [9] is Chromo domain-containing protein 1 (Saccharomyces cerevisiae (strain ATCC 204508 / S288c) (Baker's yeast)) (UniProt P32657). Kind of experiment: ScCHD-1 Enzyme Inhibition Assay. Further: in the data most compounds retested in dose-response had high values. The format is functional. Particulars: 30 µM.
Sequence of Chromo domain-containing protein 1 (Saccharomyces cerevisiae (strain ATCC 204508 / S288c) (Baker's yeast)) (P32657 whole entry, the tested form may be a part): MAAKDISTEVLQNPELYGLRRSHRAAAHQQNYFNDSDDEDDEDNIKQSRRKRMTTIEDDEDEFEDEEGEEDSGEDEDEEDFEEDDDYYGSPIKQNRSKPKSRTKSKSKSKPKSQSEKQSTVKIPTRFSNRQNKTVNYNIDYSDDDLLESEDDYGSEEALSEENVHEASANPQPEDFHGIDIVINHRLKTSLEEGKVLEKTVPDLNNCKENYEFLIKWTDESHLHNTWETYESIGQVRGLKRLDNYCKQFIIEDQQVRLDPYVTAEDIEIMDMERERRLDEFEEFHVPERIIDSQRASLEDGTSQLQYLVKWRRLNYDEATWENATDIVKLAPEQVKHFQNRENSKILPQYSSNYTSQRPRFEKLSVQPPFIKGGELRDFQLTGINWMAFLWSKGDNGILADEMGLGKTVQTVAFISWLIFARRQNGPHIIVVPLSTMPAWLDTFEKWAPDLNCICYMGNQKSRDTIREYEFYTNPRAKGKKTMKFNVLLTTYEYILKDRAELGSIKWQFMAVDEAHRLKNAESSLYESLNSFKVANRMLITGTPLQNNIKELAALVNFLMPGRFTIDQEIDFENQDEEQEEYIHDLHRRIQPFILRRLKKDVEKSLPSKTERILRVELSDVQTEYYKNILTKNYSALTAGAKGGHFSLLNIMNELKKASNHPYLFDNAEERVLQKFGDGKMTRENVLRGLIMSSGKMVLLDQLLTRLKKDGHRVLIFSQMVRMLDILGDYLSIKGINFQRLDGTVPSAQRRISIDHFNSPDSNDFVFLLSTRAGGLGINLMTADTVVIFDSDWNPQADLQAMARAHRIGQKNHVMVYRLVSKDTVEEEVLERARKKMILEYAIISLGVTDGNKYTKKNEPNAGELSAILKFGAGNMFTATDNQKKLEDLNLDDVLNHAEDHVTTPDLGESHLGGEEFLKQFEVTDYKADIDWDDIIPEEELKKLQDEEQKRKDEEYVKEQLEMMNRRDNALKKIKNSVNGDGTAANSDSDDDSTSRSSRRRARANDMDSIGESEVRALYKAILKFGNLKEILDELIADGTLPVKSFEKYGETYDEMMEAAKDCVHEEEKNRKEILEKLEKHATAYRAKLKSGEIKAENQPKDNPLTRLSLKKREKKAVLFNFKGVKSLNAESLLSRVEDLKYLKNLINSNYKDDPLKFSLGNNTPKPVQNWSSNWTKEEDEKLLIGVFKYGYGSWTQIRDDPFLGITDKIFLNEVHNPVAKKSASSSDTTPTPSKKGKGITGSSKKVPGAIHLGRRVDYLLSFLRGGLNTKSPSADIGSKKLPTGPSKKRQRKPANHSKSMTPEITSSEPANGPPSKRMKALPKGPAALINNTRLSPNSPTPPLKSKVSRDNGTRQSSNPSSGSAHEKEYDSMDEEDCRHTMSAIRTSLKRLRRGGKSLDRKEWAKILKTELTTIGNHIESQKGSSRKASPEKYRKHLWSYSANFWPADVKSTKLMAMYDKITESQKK

For some of these results: Potency and affinity values are given separately.

Sequence of Protein translocase subunit SecA (Escherichia coli (strain K12)) (P10408 whole entry): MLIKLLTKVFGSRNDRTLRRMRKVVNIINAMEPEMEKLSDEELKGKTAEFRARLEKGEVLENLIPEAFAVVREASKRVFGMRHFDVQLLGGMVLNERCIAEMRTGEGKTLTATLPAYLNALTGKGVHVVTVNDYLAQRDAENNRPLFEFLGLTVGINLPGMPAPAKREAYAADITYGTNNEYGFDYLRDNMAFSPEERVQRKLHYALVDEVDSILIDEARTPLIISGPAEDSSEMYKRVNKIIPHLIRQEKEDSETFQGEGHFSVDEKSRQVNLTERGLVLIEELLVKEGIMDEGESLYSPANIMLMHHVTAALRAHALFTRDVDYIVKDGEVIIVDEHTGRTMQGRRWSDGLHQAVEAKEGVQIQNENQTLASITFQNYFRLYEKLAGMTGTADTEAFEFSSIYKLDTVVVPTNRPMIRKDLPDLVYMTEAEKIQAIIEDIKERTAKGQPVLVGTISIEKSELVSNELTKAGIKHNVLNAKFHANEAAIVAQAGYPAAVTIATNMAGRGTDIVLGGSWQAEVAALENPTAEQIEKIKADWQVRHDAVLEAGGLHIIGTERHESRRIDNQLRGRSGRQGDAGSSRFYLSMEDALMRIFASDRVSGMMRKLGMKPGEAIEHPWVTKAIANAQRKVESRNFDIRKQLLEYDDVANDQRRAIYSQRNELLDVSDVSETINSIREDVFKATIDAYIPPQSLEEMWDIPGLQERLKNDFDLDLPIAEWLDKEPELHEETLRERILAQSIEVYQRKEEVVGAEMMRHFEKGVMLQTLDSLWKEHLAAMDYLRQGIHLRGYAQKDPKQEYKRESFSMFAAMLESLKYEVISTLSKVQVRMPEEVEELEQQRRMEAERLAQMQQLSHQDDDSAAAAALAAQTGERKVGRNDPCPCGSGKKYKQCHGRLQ
Sequence of Sialic acid-binding Ig-like lectin 9 (Homo sapiens) (Q9Y336 whole entry): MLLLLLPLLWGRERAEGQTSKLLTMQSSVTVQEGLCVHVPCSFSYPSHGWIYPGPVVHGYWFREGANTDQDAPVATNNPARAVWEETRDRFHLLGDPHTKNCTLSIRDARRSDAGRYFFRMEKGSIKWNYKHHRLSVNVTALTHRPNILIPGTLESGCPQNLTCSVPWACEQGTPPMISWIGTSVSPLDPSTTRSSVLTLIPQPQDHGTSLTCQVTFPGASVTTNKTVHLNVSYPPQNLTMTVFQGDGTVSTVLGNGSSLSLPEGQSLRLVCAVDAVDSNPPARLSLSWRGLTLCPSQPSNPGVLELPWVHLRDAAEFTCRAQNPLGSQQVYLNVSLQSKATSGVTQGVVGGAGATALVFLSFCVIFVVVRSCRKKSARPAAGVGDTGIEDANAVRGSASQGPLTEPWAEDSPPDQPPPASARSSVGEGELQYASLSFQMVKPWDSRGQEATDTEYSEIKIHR

In the case of `O=C1O[C@@H]2CN(Cc3ccccc3)C[C@@H]2N1CCCN1CCOCC1`, the Percent Effect in experiment [1] was -6.39%; in [2], 2.67%; in experiment [3], -0.894%; in experiment [4] it was 2%; in the experiment on Trypanosoma cruzi, -3.8%; in experiment [5], -0.521%. The Percent Effect was 15.2% in experiment [6]; 20% in the experiment filed under Homo sapiens; 4.92% in experiment [7]; 11.1% in [8]; -5.71% in experiment [9].
As to `COCC(c1cccc(C(F)(F)F)c1)N(C)C(=O)c1cc(C)no1` (stereo not drawn), the Percent Effect in experiment [1] is -0.889%; in experiment [2], 13.2%; in experiment [3], 1.05%; in experiment [4], -2.93%; with Trypanosoma cruzi, 0.564%; in experiment [5], 4.98%. Moreover, the Percent Effect in experiment [6] was 6.68%; in the experiment listed under Homo sapiens, 10.2%; in experiment [7], 1.47%; in experiment [8], 19.5%; in [9] it was -12.2%.
Turning to `CCc1n[nH]c(C2CN(C(=O)c3ccsc3)CCO2)n1` (stereo not drawn), the Percent Effect in [1] was -3.58%; in experiment [2], 0%; in [3], 6.15%; in experiment [4] it was 8.54%; with Trypanosoma cruzi, -0.686%; in [5], 4.84%. Besides, the Percent Effect was 6.39% in experiment [6]; 4.84% in the experiment filed under Homo sapiens; -2.86% in experiment [7]; -2.35% in experiment [8]; -13.8% in experiment [9].
Consider `CCOc1ncccc1NC(=O)NCC(O)c1ccccc1OC` (stereo not drawn), for which the Percent Effect in [1] was -2.5%; in [2], 22.8%; in experiment [3] it was 4.8%; in experiment [4], -4.05%; in the experiment on Trypanosoma cruzi it was 4.06%; in [5], 4.94%. Moreover, the Percent Effect in experiment [6] was 9.75%; in the experiment filed under Homo sapiens it was 23.4%; in experiment [7] it was 3.45%; in experiment [8], 21.5%; in experiment [9], -7.12%.
With `CC(C)c1csc(C2CCCN(C(=O)Cn3ccccc3=O)C2)n1` (stereo not drawn), the Percent Effect in experiment [1] was -2.92%; in experiment [2] it was 2.63%; in experiment [3], 1.07%; in experiment [4], -4.27%; with Trypanosoma cruzi it was 8.27%; in experiment [5] it was -1.92%. Besides, the Percent Effect in [6] was 3.68%; in the experiment listed under Homo sapiens, 10.9%; in experiment [7] it was 0.49%; in [8], 9.76%; in experiment [9] it was -9.15%.
On to `CCOc1ccnc(N2CCN(C(=O)c3cc(Cl)c[nH]3)CC2)n1`, for which the Percent Effect was -4.52% in experiment [1]; 12.7% in [2]; 0.626% in experiment [3]; 5.17% in experiment [4]; 1.98% in the experiment with Trypanosoma cruzi; 0.38% in experiment [5]. The Percent Effect in experiment [6] was 2.54%; in the experiment listed under Homo sapiens, 0.798%; in [7], 9.36%; in experiment [8], 21.5%; in [9], -5.03%.
In the case of `Cn1ncc2c1NC(=O)CC2c1ccccc1Cl` (stereo not drawn), the Percent Effect in experiment [1] is -6.92%; in [2] it was 10.5%; in experiment [3], 5.36%; in experiment [4] it was 7.02%; with Trypanosoma cruzi, 3.6%; in experiment [5] it was -5.92%. In addition, the Percent Effect in [6] is 6.62%; in the experiment listed under Homo sapiens it was 16.4%; in experiment [7] it was 1.06%; in experiment [8], 5.2%; in experiment [9], -0.659%.
In the case of `O=C(NC1CCCC1)N1CCCC(c2nccn2Cc2ccncc2)C1` (stereo not drawn), the Percent Effect was -3.14% in experiment [1]; 4.17% in experiment [2]; 2.03% in experiment [3]; 9.67% in experiment [4]; 8.07% in the experiment on Trypanosoma cruzi; -0.883% in [5]. The Percent Effect in experiment [6] was 7.54%; in the experiment filed under Homo sapiens, -38.2%; in experiment [7], 4.21%; in [8], 5.13%; in experiment [9], -4.06%.
